PMC4336329 (PLoS ONE, 2015)
In all, about 310,000 compounds went through this assay and about 14,000 (4.5%) showed an effect of 50% or more. The effect is printed as a negative number. The full list was thinned out, with strong results kept by preference.

The molecules below were run against human ether-à-go-go-related gene (hERG) potassium channel (human, UniProt Q12809) (assay: primary screen, population patch clamp on CHO cells stably expressing hERG; higher = less effect of the substance).
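Further: peak tail current of the secondary pulse compared with the same well before compound.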

Chain of human ether-à-go-go-related gene (hERG) potassium channel (Q12809 whole entry, looked up): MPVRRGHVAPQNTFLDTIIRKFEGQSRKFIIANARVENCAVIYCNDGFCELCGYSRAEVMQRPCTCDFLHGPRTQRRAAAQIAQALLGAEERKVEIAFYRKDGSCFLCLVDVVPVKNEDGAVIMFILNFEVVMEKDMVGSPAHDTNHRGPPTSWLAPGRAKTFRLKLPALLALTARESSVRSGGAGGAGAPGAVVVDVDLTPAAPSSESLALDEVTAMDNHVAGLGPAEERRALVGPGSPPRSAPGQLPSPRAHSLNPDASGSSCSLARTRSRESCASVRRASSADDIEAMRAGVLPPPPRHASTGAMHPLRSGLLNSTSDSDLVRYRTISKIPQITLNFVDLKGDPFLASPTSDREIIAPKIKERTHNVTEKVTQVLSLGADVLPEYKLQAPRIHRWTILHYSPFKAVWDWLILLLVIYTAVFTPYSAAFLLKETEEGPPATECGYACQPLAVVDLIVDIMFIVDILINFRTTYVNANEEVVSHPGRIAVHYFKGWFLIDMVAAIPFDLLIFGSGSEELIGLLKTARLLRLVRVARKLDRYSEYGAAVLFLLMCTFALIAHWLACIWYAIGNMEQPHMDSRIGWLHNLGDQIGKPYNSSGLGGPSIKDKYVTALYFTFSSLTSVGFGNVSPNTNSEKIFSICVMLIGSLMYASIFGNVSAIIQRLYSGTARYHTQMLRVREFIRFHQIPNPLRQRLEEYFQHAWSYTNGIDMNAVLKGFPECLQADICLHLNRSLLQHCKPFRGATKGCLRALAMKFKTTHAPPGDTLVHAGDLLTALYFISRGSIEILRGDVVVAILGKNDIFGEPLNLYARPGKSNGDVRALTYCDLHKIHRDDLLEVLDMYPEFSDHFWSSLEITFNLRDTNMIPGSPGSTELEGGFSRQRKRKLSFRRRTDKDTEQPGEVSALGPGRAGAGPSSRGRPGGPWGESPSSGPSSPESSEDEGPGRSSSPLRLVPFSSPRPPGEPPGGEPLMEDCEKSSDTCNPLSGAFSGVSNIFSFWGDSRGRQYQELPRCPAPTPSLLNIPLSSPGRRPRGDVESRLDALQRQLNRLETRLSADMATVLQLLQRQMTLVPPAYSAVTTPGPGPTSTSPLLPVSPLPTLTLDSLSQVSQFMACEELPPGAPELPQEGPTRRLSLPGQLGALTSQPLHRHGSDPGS

**Q.** With Cc1sc2ncnc(N3CCC(C(=O)NNC(=O)COc4ccccc4F)CC3)c2c1C as the molecule, how does the “hERG current change (%, negative = inhibition) at 10uM” value read?
**A.** The value was -57%.

**Q.** How did the “hERG current change (%, negative = inhibition) at 10uM” value turn out when Nc1nn(S(=O)(=O)c2ccccc2)cc1-c1ccc([N+](=O)[O-])cc1 was run?
**A.** The value was -9.96%.

**Q.** For Cc1ccccc1CN1CCN(CCCc2ccccc2)C(CCO)C1 (stereo not drawn), which “hERG current change (%, negative = inhibition) at 10uM” value is on record?
**A.** The value was -70%.

**Q.** With Cc1ccc(C(=O)N2CCOCC2)cc1Cl as the molecule, how does the “hERG current change (%, negative = inhibition) at 10uM” value read?
**A.** The value was 2.91%.

**Q.** O=C(COC(=O)C1=COCCO1)Nc1cccc(S(=O)(=O)N2CCOCC2)c1 was tested. Which “hERG current change (%, negative = inhibition) at 10uM” value did it give?
**A.** Its value is 10.8%.

**Q.** How did the “hERG current change (%, negative = inhibition) at 10uM” value turn out when O=S(=O)(Cc1cccc(F)c1)c1c[nH]c2ccccc12 was run?
**A.** Its value is 8.65%.

**Q.** For COc1ccc(N2CCN(S(=O)(=O)CCNC(=O)c3ccco3)CC2)cc1, which “hERG current change (%, negative = inhibition) at 10uM” value is on record?
**A.** Its value is -9.43%.

**Q.** How did the “hERG current change (%, negative = inhibition) at 10uM” value turn out when CCC(C)N(CCNC(=O)CC1Oc2ccc(C)cc2NC1=O)C1CCCCC1 (stereo not drawn) was run?
**A.** The value was -71.5%.

**Q.** How did the “hERG current change (%, negative = inhibition) at 10uM” value turn out when Cc1nc2ccccc2nc1CN1CCN(Cc2ccc(F)c(F)c2)C(CCO)C1 (stereo not drawn) was run?
**A.** Its value is -40.4%.

**Q.** N#Cc1nc(-c2ccc([N+](=O)[O-])cc2)oc1N1CCCCC1 was tested. Which “hERG current change (%, negative = inhibition) at 10uM” value did it give?
**A.** The value was 14.5%.

**Q.** How did the “hERG current change (%, negative = inhibition) at 10uM” value turn out when COc1ccc(N2CCN(Cc3nc4c(c(=O)n(C)c(=O)n4C)n3Cc3cccc(C)c3)CC2)cc1 was run?
**A.** Its value is -52.3%.

**Q.** With Cc1noc(C)c1C(=O)Nc1nc(-c2cccs2)cs1 as the molecule, how does the “hERG current change (%, negative = inhibition) at 10uM” value read?
**A.** Its value is -56.9%.

**Q.** How did the “hERG current change (%, negative = inhibition) at 10uM” value turn out when COC(=O)c1ccccc1NC(=O)CN1CCC(n2nnc3cc(C(F)(F)F)ccc32)CC1 was run?
**A.** The value was -6.14%.

**Q.** How did the “hERG current change (%, negative = inhibition) at 10uM” value turn out when COc1ccccc1OCC(O)CN1CCN(CC(=O)Nc2c(C)cccc2C)CC1 (stereo not drawn) was run?
**A.** The value was -18.6%.

**Q.** With O=C(CCc1ccccc1)Nc1ccnn1C1CCN(Cc2ncc[nH]2)CC1 as the molecule, how does the “hERG current change (%, negative = inhibition) at 10uM” value read?
**A.** Its value is 19%.

**Q.** CC(=NC1CC1)c1c(-c2ccccc2)[nH]n(-c2nc3ccccc3s2)c1=O was tested. Which “hERG current change (%, negative = inhibition) at 10uM” value did it give?
**A.** Its value is 9.63%.

**Q.** For N#CCCN1CCN(C(=S)c2ccc(-c3cccc(Cl)c3)o2)CC1, which “hERG current change (%, negative = inhibition) at 10uM” value is on record?
**A.** Its value is -59.9%.

**Q.** How did the “hERG current change (%, negative = inhibition) at 10uM” value turn out when C=CCn1c(CSc2nnc(-c3ccccc3)n2C)n[nH]c1=S was run?
**A.** The value was 16.7%.

**Q.** For Cc1c(C(=O)N2CCCCCC2)c(S(=O)(=O)Nc2cccc(F)c2)c(C)n1C, which “hERG current change (%, negative = inhibition) at 10uM” value is on record?
**A.** The value was 9.56%.

**Q.** CCC(=O)Nc1ccc(NC(=S)NC(=O)c2cc3ccccc3o2)cc1 was tested. Which “hERG current change (%, negative = inhibition) at 10uM” value did it give?
**A.** Its value is 7.15%.

**Q.** O=C1NC2(CCc3ccccc32)C(=O)N1CCOc1ccc(Cl)cc1 (stereo not drawn) was tested. Which “hERG current change (%, negative = inhibition) at 10uM” value did it give?
**A.** Its value is -29.8%.

**Q.** Which “hERG current change (%, negative = inhibition) at 10uM” value does the source give for CCCCn1c(N)c(N(CCOC)C(=O)CSCc2ccc(C)cc2)c(=O)[nH]c1=O here?
**A.** Its value is 13.4%.

**Q.** With CN1CCC(OC(=O)c2ccccc2)CC1.Cl as the molecule, how does the “hERG current change (%, negative = inhibition) at 10uM” value read?
**A.** The value was 7.92%.

**Q.** Which “hERG current change (%, negative = inhibition) at 10uM” value does the source give for Cc1ccc(OCC(=O)N2CCC(C)CC2)c([N+](=O)[O-])n1 here?
**A.** The value was -7.74%.

**Q.** With Cc1ccccc1N1CCN(S(=O)(=O)c2ccccc2)CC1 as the molecule, how does the “hERG current change (%, negative = inhibition) at 10uM” value read?
**A.** The value was 0.732%.

**Q.** For CCOC(=O)c1c(NC(=O)C2COc3ccccc3O2)sc2c1CC(C)(C)NC2(C)C (stereo not drawn), which “hERG current change (%, negative = inhibition) at 10uM” value is on record?
**A.** Its value is -12.1%.

**Q.** How did the “hERG current change (%, negative = inhibition) at 10uM” value turn out when Nc1c2c(nc3ccc(Br)cc13)N(Cc1ccccc1)CC2 was run?
**A.** Its value is -43.5%.

**Q.** For O=c1cc(-c2ccccc2)[nH]n2cnnc12, which “hERG current change (%, negative = inhibition) at 10uM” value is on record?
**A.** Its value is 12.6%.

**Q.** With CCc1noc(C)c1C(=O)Nc1nc(-c2ccccc2)cs1 as the molecule, how does the “hERG current change (%, negative = inhibition) at 10uM” value read?
**A.** Its value is -32.6%.

**Q.** How did the “hERG current change (%, negative = inhibition) at 10uM” value turn out when CCn1c(SCC(=O)N2CCCCC2C)nc2ccsc2c1=O (stereo not drawn) was run?
**A.** The value was -11.5%.

**Q.** For CCOC(=O)C1=C[C@]2(CC)CCCN3CCc4c(n1c1ccccc41)[C@@H]32, which “hERG current change (%, negative = inhibition) at 10uM” value is on record?
**A.** The value was -91.8%.

**Q.** Which “hERG current change (%, negative = inhibition) at 10uM” value does the source give for COc1ccc(-c2oc3ncnc(NCCCN(C)C)c3c2-c2ccc(OC)cc2)cc1 here?
**A.** Its value is -60.2%.

**Q.** COc1ccc(Cl)cc1C(=O)NC(=S)Nc1ccccc1N1CCOCC1 was tested. Which “hERG current change (%, negative = inhibition) at 10uM” value did it give?
**A.** The value was 10.2%.

**Q.** For O=S(=O)(NC1CCCCC1N1CCN(c2ccc(F)cc2)CC1)c1ccccc1 (stereo not drawn), which “hERG current change (%, negative = inhibition) at 10uM” value is on record?
**A.** Its value is -7.05%.

**Q.** How did the “hERG current change (%, negative = inhibition) at 10uM” value turn out when Cc1ccc(NC(=O)CCN2C(=O)C3CCCCC3C2=O)c(O)c1 (stereo not drawn) was run?
**A.** Its value is 11.9%.

**Q.** How did the “hERG current change (%, negative = inhibition) at 10uM” value turn out when Cl.c1ccc(Nc2nc(NCc3ccco3)c3ccccc3n2)cc1 was run?
**A.** Its value is -71%.

**Q.** How did the “hERG current change (%, negative = inhibition) at 10uM” value turn out when Cn1c2ccccc2c(=O)c2ccc(F)cc21 was run?
**A.** The value was 0.557%.

**Q.** With Oc1ccccc1CN1CCCC(N2CCN(c3cccc(C(F)(F)F)c3)CC2)C1 (stereo not drawn) as the molecule, how does the “hERG current change (%, negative = inhibition) at 10uM” value read?
**A.** The value was -61.9%.

**Q.** For Clc1ccc(C[n+]2cc(-c3ccccc3)n3c2CCC3)cc1.[Cl-], which “hERG current change (%, negative = inhibition) at 10uM” value is on record?
**A.** The value was -33.5%.

**Q.** For COc1ccccc1-c1cc(C(=O)N/N=C\c2cnn(C)c2C)c2ccccc2n1, which “hERG current change (%, negative = inhibition) at 10uM” value is on record?
**A.** Its value is -3.85%.

**Q.** For CCOC(=O)C1C2C=CC3(CN(Cc4ccccc4)C(=O)C13)O2 (stereo not drawn), which “hERG current change (%, negative = inhibition) at 10uM” value is on record?
**A.** Its value is 13.7%.

**Q.** For N#Cc1ccc(OCC(=O)OCC(=O)Nc2ccc(N3CCOCC3)cc2)cc1, which “hERG current change (%, negative = inhibition) at 10uM” value is on record?
**A.** Its value is -15.3%.

**Q.** How did the “hERG current change (%, negative = inhibition) at 10uM” value turn out when CCOC(=O)N1CCN(Cc2nc3c(c(=O)n(C)c(=O)n3C)n2Cc2ccc(F)cc2)CC1 was run?
**A.** The value was -36.2%.

**Q.** For Cc1ccc(S(=O)(=O)/N=c2\scc(C)n2C)cc1, which “hERG current change (%, negative = inhibition) at 10uM” value is on record?
**A.** The value was 0.491%.

**Q.** For CCOc1cc(C(=O)CCC(=O)OCC(=O)Nc2ccc(C)c(S(=O)(=O)N(C)C)c2)ccc1O, which “hERG current change (%, negative = inhibition) at 10uM” value is on record?
**A.** Its value is -32.7%.

**Q.** With COc1ccc(C(=O)/C=C/c2cn(CC(O)CN3CCOCC3)c3ccccc23)cc1 (stereo not drawn) as the molecule, how does the “hERG current change (%, negative = inhibition) at 10uM” value read?
**A.** Its value is 3.55%.

**Q.** How did the “hERG current change (%, negative = inhibition) at 10uM” value turn out when COc1ccc(CN2CCN(C(=O)COc3ccc4ccccc4c3)CC2)c(OC)c1 was run?
**A.** The value was -52.6%.

**Q.** With Cc1ccc(C)c(N2N=C(C(=O)Nc3ccccc3N3CCCC3)CCC2=O)c1 as the molecule, how does the “hERG current change (%, negative = inhibition) at 10uM” value read?
**A.** Its value is 3.97%.

**Q.** For CCN(CC)C(=O)C1CCCN(Cc2sccc2C)C1 (stereo not drawn), which “hERG current change (%, negative = inhibition) at 10uM” value is on record?
**A.** The value was 11.6%.

**Q.** With Cc1[nH]n(-c2ccc([N+](=O)[O-])cc2)c(=O)c1C=NCC1CCCO1 (stereo not drawn) as the molecule, how does the “hERG current change (%, negative = inhibition) at 10uM” value read?
**A.** The value was 0.91%.

**Q.** Which “hERG current change (%, negative = inhibition) at 10uM” value does the source give for COc1ccc2[nH]c3c(c2c1)CCN[C@H]3C here?
**A.** The value was -3.82%.
